Screens as filed in PubChem.
Pf growth 48h: inhibits P. falciparum growth in the first generation, 48 h; Potency, µM (doses to about 28.7 µM), without a hit: at the top dose activity change, negative = inhibition, actives largely listed as inhibitors; actives 5.9% (n = 310,000); P. falciparum luciferase growth in erythrocytes, 48 h; also: % is scaled to controls: 0 for no effect and ±100 for the full control effect
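Luminescence readout; reporter = integrated firefly luciferase in P. falciparum. RBC culture at 2% hematocrit, 0.1% parasitemia final, 37 C/5% CO2; decreased signal taken as growth inhibition.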
NS1 function inh: blocks influenza NS1 protein function; Potency, µM (titrated, usually from 46.1 µM), for inactives: at the highest dose activity, positive = more growth; actives 0.4% (n = 270,000); AID 2326; calls by dose curve; also: actives are rising curves; nearly all actives have a fitted effect of over 50% in size
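Growth recovery, yeast-based: influenza A NS1 expressed in S. cerevisiae causes slow growth, and suppressors are detected by OD600. The parent strain without NS1 is used as positive control.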
Vaccinia mCherry: inhibitors of vaccinia virus infection (mCherry reporter signal); Vaccinia virus mCherry reporter infection, fluorescence; Potency, µM (series often up to 36.5 µM), without a hit: at the top dose activity change, negative = inhibition, most hits filed as inhibitors; actives 0.63% (n = 310,000); calls by dose curve; tested in A549 cells; also: % is scaled to controls: 0 for no effect and ±100 for the full control effect; nearly all actives have a fitted effect of over 35% in size
HCV inhibitor: HCV inhibition. Huh7.5.1 HCVcc-Cre infection, luciferase reporter, 44 h. Potency, µM (highest dose often 41.8 µM), for inactives: at the highest dose activity change, negative = inhibition, hits mostly inhibitors. actives 3.4% (n = 340,000); also: % is scaled to controls: 0 for no effect and ±100 for the full control effect
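Antiviral activity was scored by luciferase reporter output from cells infected with HCVcc-Cre (~0.5 moi) in presence of compound, 44 h infection period, cells seeded 1,000/well 4 h prior.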
VACV Venus inh: inhibitors of vaccinia virus (Venus reporter); Vaccinia virus Venus reporter expression, fluorescence; Potency, µM (series often up to 36.5 µM), for inactives: at the top dose activity change, negative = inhibition, most hits filed as inhibitors; actives 0.46% (n = 330,000); calls by dose curve; tested in A549 cells; also: % is scaled to controls: 0 for no effect and ±100 for the full control effect; nearly all actives have a fitted effect of over 30% in size
Pf growth 96h: P. falciparum growth inhibition at 96 hour, primary screen for plastid delayed-death inhibitors. Potency, µM (doses to about 28.7 µM), for the others: at the highest dose activity change, negative = inhibition, most hits filed as inhibitors. P. falciparum luciferase reporter growth, 96 h. actives 6.9% (n = 320,000); also: % is scaled to controls: 0 for no effect and ±100 for the full control effect
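Readout is luminescence from an integrated firefly luciferase in P. falciparum. Red cells, 2% hematocrit and 0.05% parasitemia final, were cultured with compound through two parasite generations (96 hours) at 37 C, 5% CO2.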
* marks the source's active call; other numbers are inactive results; i = inactive; u = inconclusive; x = no result shown; [ ] = another dose, or the depositor's remark. An excerpt weighted towards active compounds, which were near 11% of everything screened. Unless noted, calls follow the shape of the dose curve; as a rule, active = well fitted inhibition curve with a large enough effect; inconclusive = small, poorly fitted or top-dose-only effect, or another doubt; inactive = no such curve, though single readings can be large or run the other way. Potency is read from the fitted curve at half-maximal effect.

SMILES	Pf growth 48h	NS1 function inh	Vaccinia mCherry	HCV inhibitor	VACV Venus inh	Pf growth 96h
C[C@]12c3[nH]c4ccc(Cl)cc4c3CCN1C(=O)[C@@H](CC(=O)NCCC1=CCCCC1)C[C@@H]2C(=O)N1CCOCC1	x	x	u	11.2µM*	u	x
COCC(C)N(C(=O)CCl)c1c(C)csc1C (stereo not drawn)	4.1%	x	x	x	x	-19.4%
Cc1ccc(-n2cc(CN3CCC(CO)(Cc4ccccc4)CC3)cn2)cc1	u	-2.7%	x	x	x	-10.5%
Cc1ccc(Nc2c(-c3cccnc3)nc3ccc(Br)cn23)cc1	u	x	-14.6%	0.3%	2.1%	u
C[C@@H]1CCCCO[C@@H](CN(C)CC2CCCCC2)[C@@H](C)CN([C@H](C)CO)C(=O)c2cc(NS(=O)(=O)c3ccc(Cl)cc3)ccc2O1	x	x	u	x	10µM*	x
CCOc1ccc(-c2nnc(SCC(=O)N(CC)c3cccc(C)c3)o2)cc1	x	x	-27.1%	x	-22.1%	x
CC[C@@H](C)[C@H](CNC)NC[C@@H](Cc1cccc2ccccc12)NCCc1cccc(C(F)(F)F)c1	u	-2.2%	u	1.3%	u	7.38µM*
CCOC(=O)c1ccc(NC(=O)CSc2nnc(C3CCCCC3)n2C)cc1	6.57µM*	3.2%	x	2.9%	x	8.28µM*
O=c1oc2ccccc2cc1-c1csc(Nc2nc3ccc(F)cc3s2)n1	2.3%	16.2%	x	-3.6%	x	u
Cc1ccc(N(C(=O)CNC(=O)c2ccco2)C(C(=O)NC2CCCC2)c2ccncc2)cc1C (stereo not drawn)	10.5%	-3.8%	12.3%	20.7%	1.5%	u
COc1ccc(NC(=S)NC(NC(=O)c2cccc3ccccc23)C(Cl)(Cl)Cl)c([N+](=O)[O-])c1 (stereo not drawn)	x	5.0%	-20.1%	10µM*	-20.9%	1.47µM*
CCOC(=O)CCc1c(C)nc2cc(-c3ccc(F)cc3)[nH]n2c1=O	u	2.9%	x	-2.5%	0.9%	x
COc1cccc(NC(C)C(=O)Nc2cc([N+](=O)[O-])ccc2Cl)c1 (stereo not drawn)	-25.8%	x	-28.5%	u	-18.4%	14.7µM*
COC(=O)C1(C)NC(c2ccc(O)cc2)C2C(=O)N(c3ccc(C)cc3)C(=O)C21 (stereo not drawn)	30.3%	1.1%	-16.7%	9.1%	-2.6%	4.65µM*
c1ccc(OCCN2CCN(Cc3nc(-c4ccc5c(c4)OCO5)no3)CC2)cc1	36.3%	-3.2%	x	u	x	14.7µM*
CCSc1ncnc2nc[nH]c12	x	x	-19.9%	x	-4.9%	x
CCOC(=O)N1CCN(S(=O)(=O)c2ccc(C(=O)N(CCN(CC)CC)c3nc4c(C)cccc4s3)cc2)CC1	16.6%	-7.5%	-23.5%	5.2%	-10.1%	21.8%
COc1cc2ncnc(NCc3ccc(F)cc3)c2cc1OC	x	0.5%	-28.8%	u	-14.7%	10.4µM*
COc1ccc(CNC(=O)c2ccc(N3CCC4(CC3)CC(c3ccc(Cl)cc3)=NO4)c(NC(=O)c3ccccc3)c2)cc1	x	x	-8.7%	-5.9%	-7.0%	x
O=C(O)C(Cc1ccccc1)N1C(=O)c2ccccc2C1=O (stereo not drawn)	x	5.0%	-18.4%	7.8%	-15.3%	14.7µM*
Cc1ccc(F)cc1CNC(=O)c1cc(COc2ccc3ncccc3c2)on1	11.2%	-0.3%	u	2.82µM*	-6.7%	u
CCOC(=O)c1c(S(=O)(=O)NCc2ccc(OC)cc2)c(C)n(C)c1C	-11.7%	-13.4%	x	13.2%	x	-5.4%
CCC(C)NC(=O)C(=O)NCc1ccncc1 (stereo not drawn)	1.3%	12.3%	-2.0%	2.6%	-2.9%	44.0%
COc1ccc(CN2CCNC(=O)C2CC(=O)N(C)Cc2nccn2C)cc1OC (stereo not drawn)	8.7%	1.1%	-14.7%	6.2%	-16.6%	2.9%
COc1ccc(C2CCCN2C(=O)Nc2ccccc2)cc1OC (stereo not drawn)	x	-12.8%	i	-21.0%	-10.6%	u
SMILES	Pf growth 48h	NS1 function inh	Vaccinia mCherry	HCV inhibitor	VACV Venus inh	Pf growth 96h
COc1ccc(OC)c(S(=O)(=O)N2CCCCC2C(=O)O)c1 (stereo not drawn)	x	4.8%	-13.2%	15.0%	-13.8%	2.5%
CCOc1ccc(NC(=O)CSc2nnc(C3CC3)n2C)cc1	-2.9%	3.7%	i	-2.2%	-7.4%	2.08µM*
CN(C(=O)C=Cc1ccco1)c1ccccc1	x	x	-1.2%	2.0%	-15.7%	x
O=C(/C=C/c1ccc(Cl)cc1)Nc1ccccc1N1CCOCC1	33.9%	-32.4%	i	17.4%	-4.0%	14.7µM*
CN1/C(=C/C=C(C#N)C#N)C=Cc2ccccc21	15.2%	-0.4%	x	u	x	37.2%
COC(=O)c1ccc(NC(=O)CN(C)S(=O)(=O)c2ccc(Br)s2)cc1	x	x	-17.3%	x	-1.9%	x
CNC(=O)C1CC(=O)N(Cc2ccccc2)C(=Nc2ccc(OC)cc2)S1 (stereo not drawn)	u	11.6%	x	9.5%	x	-23.3%
COc1cccc(/C=N\NC(=O)c2ccc(Cn3cc(Br)c([N+](=O)[O-])n3)o2)c1O	u	27.7%	1.26µM*	2.82µM*	u	u
CCOc1ccccc1N1C(=O)CN(Cc2ccc(OC)c(OC)c2)C1=S	1.4%[0.00184 µM]	-2.9%	x	12.6µM*	x	-27.9%
Cc1ccc(-c2cc(-c3ccc(F)cc3)n[nH]2)c(O)c1	-0.5%	-78.2%	-29.1%	12.6µM*	u	u
Cc1ccc(S(=O)(=O)NCC(c2ccc(N(C)C)cc2)N2CCOCC2)cc1 (stereo not drawn)	x	x	-0.3%	x	-6.6%	x
COc1cc2ncnc(N[C@H](C)c3ccccc3)c2cc1OC	u	-3.3%	-23.0%	u	u	13.1µM*
CC(C)Cn1c(-c2ccc(C#N)cc2)nc2c1c(=O)[nH]c(=O)n2CC(C)C	x	4.9%	x	4.1%	-15.9%	10.4µM*
Cc1ccccc1NC(=O)C(C)N1C(=O)c2ccccc2C1=O (stereo not drawn)	-10.9%	u	-9.2%	12.4%	-3.5%	2.94µM*
Cc1c(C)c2ccc(OCC(=O)N3CCC(C(=O)O)CC3)cc2oc1=O	17.2%	-5.4%	-4.1%	12.8%	0.9%	-29.6%
Cc1ccc(S(=O)(=O)Nc2ccc(-n3cnnn3)cc2)cc1	5.7%	14.7%	u	5.7%	-16.4%	11.7µM*
CCOCCn1ccc2c(OCC(=O)Nc3ccccc3OC)cccc2c1=O	u	x	-11.4%	u	-8.6%	u
Cc1ccc(/C=N/NC(=O)c2cccc(NC(=O)c3ccccc3Cl)c2)o1	-7.0%	3.5%	-17.6%	-17.1%	20.4%	1.17µM*
CCc1ccccc1NS(=O)(=O)c1ccc2[nH]cc(C(=O)NC3CCCC3)c(=O)c2c1	13.1µM*	0.0%	u	4.8%	u	-2.1%
Oc1ccc(-c2cn3ccccc3n2)cc1O	x	9.1%	-10.5%	u	-3.9%	34.8%
